This note sets out measurements from PubChem BioAssay.

Assay [1] can be described thus: resazurin metabolic signal in HepG2 cells – cell-based, resazurin fluorescence, 24 h, PK04 Diversity Set, profiling panel (AID 1172). The conditions noted are these: HepG2 viability, higher = more signal. In general terms: Resazurin is reduced to fluorescent resorufin, in cell work by metabolically active cells.
The nature of assay [2]: budding yeast growth changes without added modifier – OD600, strain BY4716, 24 h, basal condition, primary screen (AID 1173). The conditions noted are these: S. cerevisiae BY4716 growth, OD600, 24 h; higher = more signal, called active from +8 up or from −8 down.
Assay [3] in a line: viability profiling in MM1S myeloma cells – cell-based, resazurin fluorescence, basal, 24 h, PK04 Diversity Set, profiling panel (AID 1174). The conditions noted are these: higher = more signal, called active from +8 up or from −8 down.
For assay [4], the target named is Dihydroorotate dehydrogenase (quinone), mitochondrial (Plasmodium falciparum (isolate 3D7)) (UniProt Q08210). Briefly: inhibition of P. falciparum DHODH – biochemical, C-terminal His tag, absorbance 600 nm, primary screen (AID 1175).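 Further: recombinant parasite enzyme with a five histidine tag at its C terminus.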 The conditions noted are these: PfDHODH enzyme, DCIP absorbance 600 nm; higher = more signal, called active from +8 up or from −8 down.

Assay [5] in a line: inhibition of PAO1 biofilm formation – strain PAO1, LB-PBS medium, absorbance 600 nm, primary screen (AID 1176). The conditions noted are these: P. aeruginosa PAO1 growth/biofilm, A600, 12 h; higher = more signal.
The nature of assay [6]: growth modulation of vineyard yeast isolate – strain RM11-1a, OD600, basal, 24 h, primary screen (AID 1177).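 Further: cultures grown under basal conditions with no added stressor.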 Particulars: S. cerevisiae RM11-1a growth, OD600, 24 h; higher = more signal, called active from +8 up or from −8 down.
A short description of assay [7]: growth of efflux-deficient E. coli DRC39 – strain DRC39, OD650, 24 h, E. coli filamentation inducers, primary screen (AID 1178).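 Further: growth measured as culture turbidity by optical density at 650 nm.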 The conditions noted are these: E. coli DRC39 acrAB, higher = more signal, called active from +8 up or from −8 down.
Assay [8] is described as follows: growth of efflux-deficient E. coli DRC39 – strain DRC39, OD650, 48 h, E. coli filamentation inducers, primary screen (AID 1179).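 Further: screen aims at cell division blockers that make cells filament.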 Particulars: E. coli DRC39 delta-acrAB growth, higher = more signal, called active from +8 up or from −8 down.
Assay [9] can be described thus: viability profiling in RPMI8226 myeloma cells – cell-based, resazurin fluorescence, basal, 24 h, PK04 Diversity Set, profiling panel (AID 1180).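 Further: RPMI8826 multiple myeloma cell line at 5000 cells per well.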 Particulars: higher = more signal.
Assay [10] concerns the target E3 ubiquitin-protein ligase XIAP (Homo sapiens) (UniProt P98170). Briefly: small molecules binding XIAP protein – biophysical, small-molecule microarray, fluorescence 635 nm, primary screen (AID 1181).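 Further: score merges 667 nm emission and signal to noise over triplicate slides.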 Particulars: higher = more signal.
The subject of assay [11] is XIP peptide (Xip251-270) binding. Briefly: XIP fragment 251-270 binding compounds – biochemical, small-molecule microarray, fluorescence 635/667 nm, 0.1 µg/mL protein, primary screen (AID 1182). Particulars: fluorescent protein binding, 635 nm, higher = more signal, called active from +8 up or from −8 down.
Assay [12] relates to XIP peptide (Xip251-270). Briefly: compounds binding XIP fragment 251-270 – biochemical, small-molecule microarray, fluorescence 635/667 nm, 0.5 µg/mL protein, primary screen (AID 1183). The conditions noted are these: fluorescence 635 nm, higher = more signal.
Assay [13] can be described thus: blood-stage malaria parasite viability loss – strain 3D7, DAPI fluorescence, 100 nL, primary screen (AID 1184).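 Further: parasites grown inside human red blood cells in medium with human serum.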 Particulars: P. falciparum 3D7 growth, 3 d, higher = more signal.
The target of assay [14] is Homeobox protein Hox-A13 (Mus musculus) (UniProt Q62424). Briefly: disruptors of Hoxa13 oligonucleotide interaction – biochemical, fluorescence polarization, labeled oligonucleotide, primary screen (AID 1185). The conditions noted are these: Hoxa13:DNA binding, 15 min, higher = more signal, called active from +8 up or from −8 down. For orientation: In fluorescence polarisation assays a small probe gives low polarisation when free and higher when bound to something large.

Assay [15] can be described thus: blockers of DNA damage checkpoint Chk1 activation – imaging, HeLa, hydroxyurea, phospho-Chk1 antibody, percent positive cells, primary screen (AID 1186). The conditions noted are these: hydroxyurea-induced phospho-Chk1 immunofluorescence imaging, higher = more signal.
The nature of assay [16]: blockers of DNA damage checkpoint Chk1 activation – imaging, HeLa, hydroxyurea, phospho-Chk1 nuclear intensity, primary screen (AID 1187). The conditions noted are these: hydroxyurea-induced phospho-Chk1 immunofluorescence imaging, higher = more signal.

The source made the active and inactive calls. Unless noted, how the calls were made is not given here.

Dihydroorotate dehydrogenase (quinone), mitochondrial (Plasmodium falciparum (isolate 3D7)), sequence (Q08210 whole entry, looked up): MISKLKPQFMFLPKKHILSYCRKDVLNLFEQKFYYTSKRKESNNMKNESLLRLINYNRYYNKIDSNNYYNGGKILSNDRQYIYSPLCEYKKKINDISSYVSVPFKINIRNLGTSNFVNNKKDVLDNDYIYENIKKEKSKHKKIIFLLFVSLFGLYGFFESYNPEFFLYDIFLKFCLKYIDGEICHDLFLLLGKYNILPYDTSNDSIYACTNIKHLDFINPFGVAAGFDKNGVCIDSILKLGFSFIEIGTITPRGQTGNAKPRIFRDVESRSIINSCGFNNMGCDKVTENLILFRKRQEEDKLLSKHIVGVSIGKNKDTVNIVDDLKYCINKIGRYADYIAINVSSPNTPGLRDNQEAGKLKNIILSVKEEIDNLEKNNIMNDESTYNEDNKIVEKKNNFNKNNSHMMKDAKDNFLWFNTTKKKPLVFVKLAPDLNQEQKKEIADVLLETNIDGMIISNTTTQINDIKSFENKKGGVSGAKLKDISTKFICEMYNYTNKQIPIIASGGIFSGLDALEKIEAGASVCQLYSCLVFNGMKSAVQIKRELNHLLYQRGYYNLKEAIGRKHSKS
Homeobox protein Hox-A13 (Mus musculus), sequence (Q62424 whole entry, looked up): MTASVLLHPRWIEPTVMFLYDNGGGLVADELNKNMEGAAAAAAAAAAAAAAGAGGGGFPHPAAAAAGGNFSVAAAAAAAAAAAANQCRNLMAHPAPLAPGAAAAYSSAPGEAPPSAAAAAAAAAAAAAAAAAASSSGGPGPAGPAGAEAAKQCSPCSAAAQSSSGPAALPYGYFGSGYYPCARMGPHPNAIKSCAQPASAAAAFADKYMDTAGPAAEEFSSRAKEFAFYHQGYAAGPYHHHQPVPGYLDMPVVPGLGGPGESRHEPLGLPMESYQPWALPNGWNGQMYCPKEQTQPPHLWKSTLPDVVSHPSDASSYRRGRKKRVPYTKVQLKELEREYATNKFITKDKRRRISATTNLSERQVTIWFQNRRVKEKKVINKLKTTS
E3 ubiquitin-protein ligase XIAP (Homo sapiens), sequence (P98170 whole entry, looked up, the tested form may be a part): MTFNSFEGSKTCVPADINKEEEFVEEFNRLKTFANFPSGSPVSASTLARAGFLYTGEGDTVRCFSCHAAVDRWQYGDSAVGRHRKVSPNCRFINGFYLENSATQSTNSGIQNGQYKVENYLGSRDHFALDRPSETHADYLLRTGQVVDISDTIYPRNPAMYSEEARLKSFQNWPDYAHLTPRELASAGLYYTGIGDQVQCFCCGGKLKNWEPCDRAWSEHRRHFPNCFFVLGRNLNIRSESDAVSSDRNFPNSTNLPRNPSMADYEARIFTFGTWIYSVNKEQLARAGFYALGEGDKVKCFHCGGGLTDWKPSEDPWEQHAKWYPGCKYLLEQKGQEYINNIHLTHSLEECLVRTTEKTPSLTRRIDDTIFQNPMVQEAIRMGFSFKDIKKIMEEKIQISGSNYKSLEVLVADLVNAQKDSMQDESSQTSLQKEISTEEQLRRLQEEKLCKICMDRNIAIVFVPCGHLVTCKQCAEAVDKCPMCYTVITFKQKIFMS

As to `CCC[C@@H]1C[C@@]1(CCC)[C@@H](NP(=O)(c1ccccc1)c1ccccc1)c1ccc(Cl)cc1`, the z-score in [1] was 0.405; in assay [2] it was 1.3 (inactive); in [3], -0.601 (inactive); in [5] it was 0.439 (inactive); in assay [6] it was 0.525 (inactive); in assay [7], -0.919 (inactive). For the same compound, the z-score was -0.26 (inactive) in assay [8]; -0.519 in assay [9]; -0.908 in assay [13]; -1.08 (inactive) in assay [14]; 0.946 (inactive) in [15]; 0.551 (inactive) in [16]. Moreover, the composite z-score in assay [4] was -1.09 (inactive); in [10], -0.0374; in [11], 0.337 (inactive); in assay [12], -0.53.
For `COC(=O)[C@@]1(Cc2ccc(OC)cc2)[C@H]2c3cc(C(=O)N(C)C)n(Cc4ccccc4)c3C[C@H]2CN1C(=O)c1ccccc1`, the z-score in [1] was 2.31; in assay [2] it was -0.373 (inactive); in assay [3], -1.15 (inactive); in assay [5], 0.756 (inactive); in assay [6], 0.692 (inactive); in assay [7], 0.111 (inactive). Also, the z-score was 0.892 (inactive) in [8]; -1.66 in [9]; -0.921 in assay [13]; -0.853 (inactive) in assay [14]; -0.342 (inactive) in [15]; -0.687 (inactive) in assay [16]. The composite z-score is 0.171 (inactive) in assay [4], 0.0791 in [10], 0.0961 (inactive) in [11] and -0.248 in assay [12].
Turning to `COc1ccc(C(O)C2C=CC3C(=O)N(c4ccccc4)C(=O)C3N2Nc2ccccc2)cc1OCc1ccccc1` (centres undefined), the z-score is -1.04 in assay [1]; -2.82 (inactive) in assay [2]; -1.24 (inactive) in assay [3]; 1.67 (inactive) in [5]; 0.0482 (inactive) in assay [6]; -0.628 (inactive) in [7]. The z-score in assay [8] is -0.131 (inactive); in [9] it was -1.2; in assay [13], -0.0742; in [14], -1.8 (inactive); in assay [15] it was 0.302 (inactive); in assay [16] it was -0.156 (inactive). The composite z-score in [4] is 0.416 (inactive); in assay [10], 0.0714; in assay [11], 0.0123 (inactive); in [12] it was 0.713.
As to `Cc1ccc(F)cc1S(=O)(=O)N[C@@H]1CCN(Cc2ccc(Oc3ccccc3)cc2)C1`, the z-score in assay [1] was -0.971; in assay [2] it was -17.3 (active); in assay [3], -0.627 (inactive); in [5], -0.177 (inactive); in assay [6] it was -9.2 (active); in assay [7] it was -5.2 (inactive). Moreover, the z-score in assay [8] was -4.66 (inactive); in assay [9], -0.942; in assay [13], -0.954; in [14], -5.64 (inactive); in assay [15], 0.659 (inactive); in [16] it was 0.735 (inactive). For the same compound, the composite z-score in [4] was 0.255 (inactive); in assay [10], -0.13; in assay [11], 0.401 (inactive); in [12], -0.0723.
Take `C=CCN1Cc2ccccc2C[C@@]2(N=C(c3ccc(OCCCO)cc3)O[C@H]2c2ccccc2)C1=O`: the z-score is 0.211 in assay [1]; -5.82 (inactive) in [2]; -3.09 (inactive) in [3]; 0.535 (inactive) in assay [5]; 0.0893 (inactive) in [6]; -0.137 (inactive) in assay [7]. Further, the z-score in [8] is 0.468 (inactive); in [9], -4.81; in assay [13] it was -2.09; in assay [14] it was -3.98 (inactive); in assay [15], -0.468 (inactive); in assay [16], -0.399 (inactive). The composite z-score was -0.13 (inactive) in assay [4], -0.031 in assay [10], 0.247 (inactive) in [11] and 0.691 in assay [12].
As to `O=c1cccc(-c2cccc(Cl)c2)o1`, the z-score in [1] is -0.381; in assay [2], -8.75 (active); in [3] it was 0.149 (inactive); in assay [5], -0.377 (inactive); in assay [6] it was -0.401 (inactive); in [7], 0.304 (inactive). In addition, the z-score in assay [8] was -0.326 (inactive); in assay [9], -0.4; in assay [13], 0.204; in assay [14], -0.814 (inactive); in assay [15], 0.0366 (inactive); in assay [16], -0.411 (inactive). In addition, the composite z-score in assay [4] is -0.0422 (inactive); in assay [10], -0.0052; in assay [11], 0.165 (inactive); in assay [12], 0.108.
As to `COc1ccc(C(O)C2C=CC3C(=O)N(Cc4ccccc4)C(=O)C3N2n2cnnc2)c2ccccc12` (centres undefined), the z-score in assay [1] was -1.05; in assay [2], 0.373 (inactive); in assay [3] it was -1.47 (inactive); in [5], -0.722 (inactive); in assay [6] it was -0.975 (inactive); in assay [7], -0.597 (inactive). The z-score in assay [8] is -0.706 (inactive); in assay [9], -1.06; in assay [13], -1.05; in assay [14], -1.49 (inactive); in assay [15], -0.525 (inactive); in [16], -0.966 (inactive). For the same compound, the composite z-score in assay [4] is -0.609 (inactive); in assay [10], 0.176; in assay [11], 1.09 (inactive); in [12] it was 0.537.
Take `CC(C)(C)N1CC=CC23O[C@@H]4C=CCOC(=O)[C@@H]4[C@H]2C(=O)N(CCCO)[C@@H]3C1=O` (some centres undefined): the z-score is -0.922 in assay [1]; 0.114 (inactive) in assay [2]; -1.27 (inactive) in assay [3]; -0.317 (inactive) in assay [5]; 0.297 (inactive) in assay [6]; -1.04 (inactive) in assay [7]. Besides, the z-score was -0.955 (inactive) in assay [8]; -0.808 in assay [9]; -1.87 in assay [13]; -3.12 (inactive) in assay [14]; -0.263 (inactive) in [15]; -0.327 (inactive) in assay [16]. The composite z-score is -0.257 (inactive) in assay [4], 0.55 in assay [10], -0.466 (inactive) in [11] and -0.825 in [12].
In the case of `CN1C2C=C(CCCO)C(C3C(=O)N(C(N)=O)C(=O)C32)C1c1cccs1` (centres undefined), the z-score in [1] was -1; in assay [2], 0.53 (inactive); in assay [3] it was -0.135 (inactive); in assay [5] it was -0.329 (inactive); in [6], 1.37 (inactive); in [7], -0.967 (inactive). Also, the z-score in [8] was -0.837 (inactive); in [9] it was -0.69; in assay [13], -0.29; in assay [14], -8.5 (active); in assay [15], -0.443 (inactive); in assay [16] it was 0.133 (inactive). Also, the composite z-score was 0.837 (inactive) in assay [4], 3.82 in [10], 0.0931 (inactive) in assay [11] and -0.301 in [12].
